Values joined by “and” are separate entries in the source; they are usually repeats but may differ in a detail not shown here. Identical values can stand only once. Results filed as inconclusive are left out. Where a call stands in place of a potency, no number is given. Some structures have more than one record in an assay (separate samples or runs), and their calls can disagree. Active and inactive are the calls of the source. Unless noted, calls follow the shape of the dose curve; as a rule, active = well fitted curve in the direction sought with a large enough effect in the repeat runs; inconclusive = weak or mixed curves; inactive = no such curve, though single readings can be large; an effect the other way counts as inactive or inconclusive.
What was measured:
[1] = qHTS assay to identify small molecule agonists of the hypoxia (HIF-1) signaling pathway - cell viability counter screen (AID 1224844; calls by dose curve; also: nearly all actives have a fitted effect of over 50% in size; also: potency is read from the fitted curve at half-maximal effect)
How it was run: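 Cells (HRE-bla ME-180, 2,000 per well) sat 5 hrs at 37C, got compound for 17 hrs, were read for CCF4-AM FRET, and were finally lysed with CellTiter-Glo for a 30 min room-temperature luminescence read.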

[2] = qHTS assay to identify small molecule agonists of H2AX (AID 1224845; active = well fitted activation curve with a large enough effect in the signal ratio in the repeat runs, not every such curve was filed as active; the % refers to the signal ratio)
How it was run: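 Phospho-H2AX Ser139 measured by HTRF (ex 320 nm; em 665 and 620 nm) after 24 hr antibody incubation. Compounds, 15 concentrations, 0.76% DMSO, were applied to CHO-K1 cells for 3hr at 37C before lysis.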

[3] = qHTS assay to identify small molecule agonists of H2AX - cell viability counter screen (AID 1224847; calls by dose curve;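 also: wild-type CHO-K1 cells; top concentration of the series differs between compounds; nearly all actives have a fitted effect of over 30% in size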)
How it was run: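 Cells plated first: CHO-K1, 1000 per well in 10% FBS medium, incubated overnight at 37C. Then 15-point compound titration added (final DMSO 0.76%) for 3 hr. Finally CellTiter-Glo added and luminescence read.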

[4] = qHTS RealTime-Glo MT Cell Viability Assay in HepG2 cells - 24 hour (AID 1224867); also: nearly all actives have a fitted effect of over 50% in size
How it was run: (§1)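 Viability was tracked continuously by NanoLuc luminescence from prosubstrate reduced by living HepG2 cells, at successive time points over 40 h of compound exposure. Cells with reagent were preincubated 5 h at 37 °C before compound addition.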

[5] = qHTS RealTime-Glo MT Cell Viability Assay in HEK293 cells - 32 hour (AID 1224868); also: nearly all actives have a fitted effect of over 50% in size; also: potency is read from the fitted curve at half-maximal effect
How it was run: (§2)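 Viability tracked continuously by luminescence as live cells reduce a prosubstrate for NanoLuc; HEK293 cells preincubated 5 h, compound-treated at 37 C, and read at 0, 8, 16, 24, 32 and 40 h.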

[6] = A CellTox Green Cytotoxicity Assay to monitor cytotoxicity in HEK293 cells - 0 hour (AID 1224869); also: nearly all actives have a fitted effect of over 50% in size; also: potency is read from the fitted curve at half-maximal effect
How it was run: (§3)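 Fluorescence intensity, read at 0, 8, 16, 24, 32 and 40 h of compound treatment, reflected dye binding to DNA of dead HEK293 cells; compounds (23 nL, DMSO) were added 5 h after plating cells with reagent.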

[7] = qHTS RealTime-Glo MT Cell Viability Assay in HepG2 cells - 40 hour (AID 1224870); also: nearly all actives have a fitted effect of over 50% in size
How it was run: (§4)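 Real-time viability: cells seeded at 600 per well together with NanoLuc and cell-permeant prosubstrate, compounds added after 5 h incubation. Luminescence tracked at 0, 8, 16, 24, 32 and 40 h of exposure.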

[8] = A CellTox Green Cytotoxicity Assay to monitor cytotoxicity in HEK293 cells - 40 hour (AID 1224871); also: nearly all actives have a fitted effect of over 45% in size; also: potency is read from the fitted curve at half-maximal effect
How it was run: as §3

[9] = qHTS RealTime-Glo MT Cell Viability Assay in HEK293 cells - 16 hour (AID 1224872); also: nearly all actives have a fitted effect of over 50% in size; also: potency is read from the fitted curve at half-maximal effect
How it was run: as §2

[10] = qHTS RealTime-Glo MT Cell Viability Assay in HEK293 cells - 40 hour (AID 1224874); settings: RealTime-Glo luminescence; max response: stronger effect = lower value; also: nearly all actives have a fitted effect of over 50% in size; also: potency is read from the fitted curve at half-maximal effect
How it was run: (§5)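 Viable HEK293 cells reduce a cell-permeant prosubstrate; the product diffuses out and is consumed by NanoLuc in the medium to give light. Compounds went in after a 5 h incubation and plates were read over the treatment course.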

[11] = A CellTox Green Cytotoxicity Assay to monitor cytotoxicity in HEK293 cells - 24 hour (AID 1224875); also: nearly all actives have a fitted effect of over 45% in size; also: potency is read from the fitted curve at half-maximal effect
How it was run: as §3

[12] = A CellTox Green Cytotoxicity Assay to monitor cytotoxicity in HepG2 cells - 16 hour (AID 1224876); also: nearly all actives have a fitted effect of over 45% in size; also: potency is read from the fitted curve at half-maximal effect
How it was run: (§6)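 Using 1536-well format, dye-containing HepG2 suspension was seeded, allowed 5 h at 37 C/5% CO2, dosed by pintool with compounds, positive and negative controls, and imaged for fluorescence across 40 h.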

[13] = qHTS RealTime-Glo MT Cell Viability Assay in HepG2 cells - 32 hour (AID 1224877); also: nearly all actives have a fitted effect of over 55% in size
How it was run: as §1

[14] = A CellTox Green Cytotoxicity Assay to monitor cytotoxicity in HepG2 cells - 24 hour (AID 1224878); also: nearly all actives have a fitted effect of over 45% in size; also: potency is read from the fitted curve at half-maximal effect
How it was run: as §6

[15] = A CellTox Green Cytotoxicity Assay to monitor cytotoxicity in HepG2 cells - 40 hour (AID 1224879); also: nearly all actives have a fitted effect of over 40% in size; also: potency is read from the fitted curve at half-maximal effect
How it was run: as §6

[16] = qHTS RealTime-Glo MT Cell Viability Assay in HEK293 cells - 0 hour (AID 1224880)
How it was run: as §5

[17] = qHTS RealTime-Glo MT Cell Viability Assay in HepG2 cells - 8 hour (AID 1224873); also: nearly all actives have a fitted effect of over 55% in size; also: potency is read from the fitted curve at half-maximal effect
How it was run: as §4

[18] = qHTS assay to identify small molecule antagonists of the estrogen related receptor (ERR) signaling pathway from Tox21 library (AID 1224848); also: nearly all actives have a fitted effect of over 50% in size; also: potency is read from the fitted curve at half-maximal effect
How it was run: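 Antagonist-mode screen of the Tox21 10K library in an NTP-provided ERR reporter cell line; 18 h compound exposure at 37 C, luminescence measured with ONE-Glo.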

[19] = qHTS assay to identify small molecule agonists of the estrogen related receptor (ERR) signaling pathway from Tox21 library (AID 1224849; calls by dose curve; also: nearly all actives have a fitted effect of over 15% in size); settings: ERR reporter cell line, ONE-Glo luciferase, 18 h
How it was run: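 Screening used an NTP-provided ERR luciferase cell line. Compounds in DMSO were added 6 h after seeding and left 18 h at 37 C before a 30 min ONE-Glo step and luminescence reading.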

With O=C1OC2(c3ccc(O)cc3Oc3cc(O)ccc32)c2ccccc21 the Potency [1] was “inactive”, the Potency [2] was “inactive” and the Potency [3] was “inactive”. For the same compound, the Potency [4] was “inactive”, the Potency [5] was “inactive” and the Potency [6] was 1.74 µM (active) and 848 nM (active). For the same compound, the Potency [7] was “inactive”, the Potency [8] was 692 nM (active) and 1.2 µM (active) and the Potency [9] was “inactive”. For the same compound, the max response [10] was 12.3% (inactive) and -17.2% (inactive), the Potency [11] was 692 nM (active) and 1.07 µM (active) and the Potency [12] was 616 nM (active) and 301 nM (active). The Potency [13] was “inactive”, the Potency [14] was 616 nM (active) and 301 nM (active) and the Potency [15] was 616 nM (active) and 301 nM (active). For the same compound, the Potency [16] was “inactive”.

For NNCCc1ccccc1, the Potency [1] was “inactive”, the Potency [2] was “inactive” and the Potency [3] was “inactive”. The Potency [4] was “inactive”, the Potency [5] was “inactive” and the Potency [6] was “inactive”. For the same compound, the Potency [8] was “inactive”, the Potency [9] was “inactive” and the Potency [17] was “inactive”. For the same compound, the max response [10] was -29.6% (inactive) and 3.04% (inactive), the Potency [11] was “inactive” and the Potency [12] was “inactive”. The Potency [13] was “inactive”, the Potency [14] was “inactive” and the Potency [15] was “inactive”. The Potency [16] was “inactive”.

For C=CC(=O)OCCCCCCCC, the Potency [1] was “inactive”, the Potency [2] was “inactive” and the Potency [18] was “inactive”. The activity change, positive = activation ([19]; at 92.4 µM (top of the series)) was 2.1% (inactive), the Potency [4] was “inactive” and the Potency [5] was “inactive”. The Potency [6] was “inactive”, the Potency [7] was “inactive” and the Potency [8] was “inactive”. For the same compound, the Potency [9] was “inactive”, the Potency [17] was “inactive” and the max response [10] was 3.71% (inactive). The Potency [11] was “inactive”, the Potency [12] was “inactive” and the Potency [14] was “inactive”. The Potency [15] was “inactive” and the Potency [16] was “inactive”.

With CCC(=O)/C=C/C1C(C)=CCCC1(C)C (stereo not given) the Potency [1] was “inactive”, the Potency [2] was “inactive” and the Potency [3] was “inactive”. The Potency [4] was “inactive”, the Potency [5] was “inactive” and the Potency [6] was “inactive”. The Potency [7] was “inactive”, the Potency [8] was 49.1 µM (active) and inactive and the Potency [9] was “inactive”. The Potency [17] was “inactive”, the max response [10] was -21.5% (inactive) and 0.0714% (inactive) and the Potency [12] was “inactive”. The Potency [13] was “inactive”, the Potency [14] was “inactive” and the Potency [15] was “inactive”. The Potency [16] was “inactive”.

For Cc1cc(OCCOCC[N+](C)(C)Cc2ccccc2)ccc1C(C)(C)CC(C)(C)C, the Potency [1] was 24.4 µM (active) and 23.9 µM (active), the Potency [2] was “inactive” and the Potency [18] was 13.6 µM (active) and 6.68 µM (active). For the same compound, the activity change, positive = activation ([19]; at 42.5 µM (top of the series)) was -54.7% (inactive), the activity change, positive = activation ([19]; at 92.4 µM (top of the series)) was -79.5% (inactive) and the Potency [5] was 10.9 µM (active) and 7.56 µM (active). For the same compound, the Potency [6] was “inactive”, the Potency [8] was 21.7 µM (active) and 23.9 µM (active) and the Potency [9] was 19.4 µM (active) and 19 µM (active). The Potency [17] was 21.7 µM (active) and 23.9 µM (active), the Potency [10] was 9.71 µM (active) and 6.01 µM (active) and the Potency [11] was 21.7 µM (active) and 23.9 µM (active). For the same compound, the Potency [12] was 19.4 µM (active) and 15.1 µM (active) and the Potency [15] was 13.7 µM (active) and 8.49 µM (active).

In the case of Cc1cccc2n[nH]nc12, the Potency [1] is reported as “inactive”, the Potency [2] is reported as “inactive” and the Potency [3] is reported as “inactive”. The Potency [18] was “inactive”, the activity change, positive = activation ([19]; at 92.4 µM (top of the series)) was 7.89% (inactive) and -7.83% (inactive) and the Potency [4] was “inactive”. For the same compound, the Potency [5] was “inactive”, the Potency [6] was “inactive” and the Potency [8] was “inactive”. For the same compound, the Potency [9] was “inactive”, the Potency [17] was “inactive” and the max response [10] was -0.386% (inactive). The Potency [11] was “inactive”, the Potency [12] was “inactive and 38.9 µM (active)” and the Potency [15] was “inactive”. The Potency [16] was “inactive”.

With O=C(OCc1ccccc1)c1ccc(O)cc1 the Potency [1] was “inactive”, the Potency [2] was “inactive” and the Potency [3] was “inactive”. For the same compound, the Potency [4] was “inactive”, the Potency [5] was “inactive” and the Potency [6] was “inactive”. The Potency [8] was “inactive”, the Potency [9] was “inactive” and the Potency [17] was “inactive”. For the same compound, the max response [10] was -24.2% (inactive), the Potency [11] was “inactive” and the Potency [12] was “inactive”. For the same compound, the Potency [15] was 49 µM (active) and inactive and the Potency [16] was “inactive”.

In the case of CCCCN(CCO)CCCC, the Potency [1] is reported as “inactive”, the Potency [2] is reported as “inactive” and the Potency [18] is reported as “inactive”. The activity change, positive = activation ([19]; at 92.4 µM (top of the series)) was 1.42% (inactive), the Potency [4] was “inactive” and the Potency [5] was “inactive”. The Potency [6] was “inactive”, the Potency [7] was “inactive” and the Potency [8] was “inactive”. For the same compound, the Potency [17] was “inactive”, the max response [10] was 2.9% (inactive) and the Potency [11] was “inactive”. For the same compound, the Potency [12] was “inactive”, the Potency [13] was “inactive” and the Potency [14] was “inactive”. The Potency [15] was “inactive” and the Potency [16] was “inactive”.

In the case of COC(c1ccccc1)(c1ccccc1)[C@H](Oc1nc(C)cc(C)n1)C(=O)O, the Potency [1] is reported as “inactive”, the Potency [2] is reported as “inactive” and the Potency [18] is reported as “inactive”. For the same compound, the activity change, positive = activation ([19]; at 42.5 µM (top of the series)) was 0.278% (inactive), the Potency [4] was “inactive” and the Potency [5] was “inactive”. For the same compound, the Potency [6] was “inactive”, the Potency [7] was “inactive” and the Potency [8] was “inactive”. The Potency [9] was “inactive”, the Potency [17] was “inactive” and the max response [10] was -3.67% (inactive). For the same compound, the Potency [11] was “inactive”, the Potency [12] was “inactive” and the Potency [13] was “inactive”. The Potency [14] was “inactive”, the Potency [15] was “inactive” and the Potency [16] was “inactive”.

For CC(N)=O, the Potency [1] was “inactive”, the Potency [2] was “inactive” and the Potency [3] was “inactive”. For the same compound, the Potency [4] was “inactive”, the Potency [5] was “inactive” and the Potency [6] was “inactive”. For the same compound, the Potency [7] was “inactive”, the Potency [8] was “inactive” and the Potency [17] was “inactive”. The max response [10] was 14.5% (inactive), the Potency [11] was “inactive” and the Potency [12] was “inactive”. For the same compound, the Potency [13] was “inactive”, the Potency [14] was “inactive” and the Potency [15] was “inactive”. For the same compound, the Potency [16] was “inactive”.

With CNC1(C)C2CCC(C2)C1(C)C (stereo not given) the Potency [1] was “inactive”, the Potency [2] was “inactive” and the Potency [3] was “inactive”. For the same compound, the Potency [18] was “inactive”, the activity change, positive = activation ([19]; at 42.5 µM (top of the series)) was 0.179% (inactive) and the Potency [5] was “inactive”. The Potency [6] was “inactive”, the Potency [7] was “inactive” and the Potency [8] was “inactive”. The Potency [9] was “inactive”, the Potency [17] was “inactive” and the max response [10] was -3.74% (inactive). The Potency [11] was “inactive”, the Potency [13] was “inactive” and the Potency [16] was “inactive”.
